Assays:
Assay in all cases: PBM binding z-score (relative to random genomic background probes); higher = stronger binding; sequences stand for … in GC…GCGATTGACAGCGTAGAATGAAGG
[1] = system: FXR:RXRa (NR concentration 270 nM, RXRa partner concentration 90 nM)
Method in brief: (§1)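 Binding buffer was PBS pH 7.4 with 2% milk, 0.02% Triton X-100, 1 mM DTT, 0.2 mg/mL BSA and 0.4 mg/ml salmon testes DNA. In it, ligand-free nuclear receptor dimers were incubated 1 h on custom Agilent 4×180K protein-binding microarrays carrying double-stranded probes. Antibodies against each partner (one per run) detected binding, and z-scores were calculated against random background probes after regression normalization of scanned fluorescence.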

[2] = system: LXRa:RXRa (NR concentration 270 nM, RXRa partner concentration 90 nM)
Method in brief: as §1

[3] = system: LXRa homodimer (NR concentration 270 nM)
Method in brief: as §1

[4] = system: LXRb:RXRa (NR concentration 270 nM, RXRa partner concentration 90 nM)
Method in brief: as §1

[5] = system: LXRb homodimer (NR concentration 270 nM)
Method in brief: as §1

[6] = system: PPARa:RXRa (NR concentration 270 nM, RXRa partner concentration 90 nM)
Method in brief: as §1

[7] = system: PPARg:RXRa (NR concentration 180 nM, RXRa partner concentration 90 nM)
Method in brief: as §1

[8] = system: PPARg:RXRa 270nM:90nM, anti-RXR (NR concentration 270 nM, RXRa partner concentration 90 nM)
Method in brief: as §1

[9] = system: PPARg:RXRa 30nM:10nM, anti-RXR (NR concentration 30 nM, RXRa partner concentration 10 nM)
Method in brief: as §1

[10] = system: PPARg:RXRa 90nM:30nM, anti-RXR (NR concentration 90 nM, RXRa partner concentration 30 nM)
Method in brief: as §1

[11] = system: PPARg:RXRa DBDmut IVT, anti-RXR (DBD mutation: RXRa K156A/R161A, NR concentration 270 nM, RXRa partner concentration 90 nM)
Method in brief: as §1

[12] = system: PPARg:RXRa IVT, anti-PPARg (NR concentration 270 nM, RXRa partner concentration 90 nM)
Method in brief: as §1

[13] = system: PPARg DBDmut:RXRa IVT, anti-PPARg (DBD mutation: PPARg1 K132A/R137A, NR concentration 270 nM, RXRa partner concentration 90 nM)
Method in brief: as §1

[14] = system: PPARg DBDmut IVT, anti-PPARg (DBD mutation: PPARg1 K132A/R137A, NR concentration 270 nM)
Method in brief: as §1

[15] = system: PPARg homodimer (NR concentration 180 nM)
Method in brief: as §1

[16] = system: PXR:RXRa (NR concentration 270 nM, RXRa partner concentration 90 nM)
Method in brief: as §1

[17] = system: PXR homodimer (NR concentration 270 nM)
Method in brief: as §1

[18] = system: RARa:RXR (NR concentration 270 nM, RXRa partner concentration 90 nM)
Method in brief: as §1

[19] = system: RARa homodimer (NR concentration 270 nM)
Method in brief: as §1

[20] = system: RARb:RXRa (NR concentration 270 nM, RXRa partner concentration 90 nM)
Method in brief: as §1

| Sequence | PBM binding z-score [1] | PBM binding z-score [2] | PBM binding z-score [3] | PBM binding z-score [4] | PBM binding z-score [5] | PBM binding z-score [6] | PBM binding z-score [7] | PBM binding z-score [8] | PBM binding z-score [9] | PBM binding z-score [10] | PBM binding z-score [11] | PBM binding z-score [12] | PBM binding z-score [13] | PBM binding z-score [14] | PBM binding z-score [15] | PBM binding z-score [16] | PBM binding z-score [17] | PBM binding z-score [18] | PBM binding z-score [19] | PBM binding z-score [20] |
| --- | --- | --- | --- | --- | --- | --- | --- | --- | --- | --- | --- | --- | --- | --- | --- | --- | --- | --- | --- | --- |
| TCTTGTAGATCAACAGGAGGTTTAGAAAGATCGA | -0.117 | -0.19 | -0.342 | 0.0269 | -0.559 | 0.152 | -0.195 | 0.953 | 2.59 | 1.93 | 1.64 | 0.449 | 0.726 | 0.199 | 0.11 | -0.0955 | -0.425 | 0.104 | -0.667 | -0.271 |
| CCTTCTGGGCCAAAGGTCATTGATTCCAATGCTC | 4.88 | 5.18 | 4.15 | 5 | 1.15 | 6.61 | 11.3 | 10.2 | 10.6 | 11.4 | 5.17 | 6.5 | 0.508 | 0.533 | 2.95 | 5.52 | 1.51 | 6.29 | 0.576 | 4.44 |
| CCTACTGGGCCAAAAAGGTCATTAATGCCGATAA | 2.98 | 3.74 | 2.97 | 4.21 | 0.494 | 4.39 | 2.98 | 3.7 | 1.44 | 2.96 | 3.72 | 3.94 | 0.336 | 0.139 | 3.45 | 4.39 | 3.17 | 5.01 | 1.3 | 3.64 |
| GCCATTAGTTGAAAGGGCAACCGAATGATTCTCG | 0.121 | 0.648 | 0.0731 | 0.887 | -0.56 | 2.25 | 2.41 | 4.11 | 1.8 | 3.93 | 0.352 | 0.947 | 0.187 | -0.306 | 0.971 | 0.706 | 0.067 | 1.4 | -0.15 | 2.21 |
| CGTCCAAGGTCATAGGTCAGTGAAGAGATGACGG | 7.34 | 5.78 | 1.65 | 4.74 | 1.02 | 6.22 | 7.76 | 7.27 | 5.12 | 7.07 | 3.46 | 4.78 | 0.896 | -0.0935 | 3.35 | 5.48 | 1.01 | 6.98 | 1.13 | 5.36 |
| AGAACGAGGGCACGCTGTGTTGATAGCAGAGTAG | 0.77 | 0.377 | -0.602 | 0.159 | -1.07 | 1.92 | 2.14 | 1.81 | 0.262 | 1.12 | 4.43 | 3.96 | 0.394 | -0.216 | -0.372 | 0.28 | -0.446 | 0.799 | -0.803 | 2.39 |
| CCTACTGGGCCACGAACGGTCATTGATTCAGTGA | 0.0231 | 1.38 | 0.691 | -0.0702 | -0.838 | 0.858 | 1.47 | 1.36 | -0.262 | 0.515 | 5.64 | 4.88 | -0.4 | -0.69 | 0.254 | -0.201 | -0.435 | 0.0689 | -0.329 | 1.42 |
| CCTACTGGGCCATTCACAGGTCATTGATCATATG | 0.864 | 2.27 | 4.05 | 2.21 | -0.0927 | 2.62 | 1.27 | 2.04 | 0.468 | 1.3 | 4.38 | 4.07 | 0.164 | 0.233 | 1.37 | 2.11 | 0.599 | 2.4 | 0.567 | 2.03 |
| TTAACAAGGTGAAGGTCGTTGATCCCTCTGTAGA | 2.23 | 1.78 | -0.258 | 1.35 | -0.562 | 2.91 | 2.42 | 3.09 | 1.5 | 2.65 | 2.79 | 3.4 | 0.419 | 0.266 | 0.4 | 1.35 | 0.014 | 1.82 | -0.625 | 2.03 |
| GGAACGAGGGCATTCGAGTCGATAGCATGGCGAT | 0.976 | 0.293 | -0.802 | -0.159 | -0.384 | 1.15 | 0.824 | 0.495 | -0.192 | 0.0537 | 2.96 | 2.19 | -0.0559 | -0.671 | -0.141 | 1.5 | 0.546 | 0.428 | -0.54 | 1.48 |
| CCTTACGGGCCAAGGTTATAGCACGGGTGGTACG | -0.197 | 0.16 | -0.442 | -0.247 | -0.834 | 0.498 | 0.573 | 0.597 | -0.309 | -0.163 | -0.837 | -0.312 | -1.25 | -0.861 | 0.309 | 0.0685 | -0.372 | 0.242 | 0.00233 | 1.13 |
| ACTTACGTGTCAACGAGGTTATAGCACGCGTATA | 0.812 | 1.03 | 0.113 | 1.02 | 0.0422 | 1.84 | 0.927 | 0.653 | 0.374 | 0.627 | 0.785 | 1.07 | 0.246 | 0.671 | 0.479 | 1.26 | 0.652 | 1.65 | 0.0685 | 1.2 |
| TCTATTAGTTGATTAGAGCAACCGAAACAGCGGA | 0.47 | 0.476 | 0.0625 | 0.326 | 0.361 | 0.484 | -0.0852 | 1.56 | 3.21 | 2.38 | 1.66 | 0.345 | 0.782 | 0.622 | -0.0743 | 0.128 | -0.0101 | 0.143 | 0.166 | 0.00144 |
| TCTTGTAGATCAACAGGATGTTAAGAAAGATCGA | 0.365 | 0.173 | -0.3 | 0.12 | -0.659 | 0.612 | 0.227 | 1.3 | 2.66 | 1.97 | 1.7 | 0.652 | 0.783 | 1.26 | -0.565 | 0.147 | -0.381 | 0.44 | 0.0345 | -0.191 |

From the supplement of paper PMC6555819
